According to PubChem BioAssay (EPA / NIEHS):
“And” between values parts separate entries of the source, which are not always exact repeats. Identical values can stand only once. The source made the active and inactive calls. The calls were made as follows: active = hit-call score of the fitted dose curve at least 0.9, where 1 is the maximum; inactive = score below 0.9.

How the values were obtained:
Settings in all cases: primary human HUVEC with PBMC; actives raise or lower the signal
[1] = read-out: Monocyte Chemoattractant Protein-1 (MCP1), CCL2 (gene 6347); assay: BSK_LPS_MCP1: BioMAP Diversity Plus: LPS Assay for Monocyte Chemoattractant Protein-1 (MCP1) Biomarker Activity (AID 2283081);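 as to AC50: co-culture stimulated with LPS; secreted MCP-1 protein quantified by ELISA in culture supernatant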
Procedure, shortened: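 Values derive from bidirectional fitting against DMSO of ELISA-measured MCP-1 in a human primary endothelial and mononuclear cell co-culture, 24 h after chemical addition under LPS activation.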

[2] = BSK_LPS_PGE2: BioMAP Diversity Plus: LPS Assay for Prostaglandin E2 (PGE2) Biomarker Activity (AID 2283082);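 as to AC50: secreted prostaglandin E2 measured by ELISA in LPS-stimulated co-culture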
Procedure, shortened: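 Primary human endothelial cells and blood mononuclear cells, co-cultured with LPS, receive test chemical; PGE2 ELISA follows at 24 h, with SRB-stained parallel cultures flagging cytotoxicity.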

[3] = read-out: Macrophage colony-stimulating factor (MCSF), CSF1 (gene 1435); assay: BSK_LPS_MCSF: BioMAP Diversity Plus: LPS Assay for Macrophage colony-stimulating factor (MCSF) Biomarker Activity (AID 2283083)
Procedure, shortened: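 Bidirectional fit versus DMSO of ELISA-measured M-CSF in co-cultured human umbilical vein endothelial cells and PBMC, sampled 24 h after dosing.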

[4] = read-out: Tissue Factor, F3 (gene 2152); assay: BSK_LPS_TissueFactor: BioMAP Diversity Plus: LPS Assay for Tissue Factor Biomarker Activity (AID 2283084)
Procedure, shortened: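 Read-out: CD142 ELISA, 24 h. System: LPS-driven human endothelial/PBMC co-culture. Analysis: up- or down-signal fitted against DMSO.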

[5] = read-out: Tumor necrosis factor (Homo sapiens) (UniProt P01375); assay: BSK_LPS_TNFa: BioMAP Diversity Plus: LPS Assay for Tumour Necrosis Factor alpha (TNFa) Biomarker Activity (AID 2283085);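 as to AC50: TNFa protein level quantified by ELISA in the co-culture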
Procedure, shortened: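 ELISA-based TNFa endpoint in a human endothelial–PBMC co-culture sampled 24 h post-exposure. Curves were fitted in both directions using DMSO as baseline of activity.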

[6] = read-out: Vascular cell adhesion molecule 1 (VCAM1), VCAM1 (gene 7412); assay: BSK_LPS_VCAM1: BioMAP Diversity Plus: LPS Assay for Vascular cell adhesion molecule 1 (VCAM1) Biomarker Activity (AID 2283086)
Procedure, shortened: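 Measured by ELISA: VCAM-1 in LPS-activated HUVEC/PBMC co-cultures 24 h after treatment. Values reflect bidirectional fitting with DMSO as baseline.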

CD38, CD38 (gene 952) = assay: BSK_SAg_CD38: BioMAP Diversity Plus: SAg Assay for CD38 Biomarker Activity (AID 2283087)
Procedure, shortened: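 Measures CD38 on a human endothelial/PBMC co-culture driven by SEB and TSST-1, 24 h after compound exposure, using ELISA with fluorescence detection; DMSO defines baseline for bidirectional curve fitting.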

CD40, CD40 (gene 958) = assay: BSK_SAg_CD40: BioMAP Diversity Plus: SAg Assay for CD40 Biomarker Activity (AID 2283088)
Procedure, shortened: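 Endpoint derived by fitting increases or decreases versus DMSO controls. CD40 is detected by fluorescence ELISA in a human vascular co-culture of endothelium and PBMC at 24 h.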

CD69, CD69 (gene 969) = assay: BSK_SAg_CD69: BioMAP Diversity Plus: SAg Assay for CD69 Biomarker Activity (AID 2283089);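 as to AC50: cell surface CD69 protein quantified by ELISA with fluorescence detection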
Procedure, shortened: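 Endothelial/PBMC co-culture; chemical added; 24 h incubation; CD69 ELISA with fluorescence detection; bidirectional fit vs DMSO.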

[7] = read-out: Monocyte Chemoattractant Protein-1 (MCP1), CCL2 (gene 6347); assay: BSK_SAg_MCP1: BioMAP Diversity Plus: SAg Assay for Monocyte Chemoattractant Protein-1 (MCP1) Biomarker Activity (AID 2283090)
Procedure, shortened: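 Values derive from bidirectional fitting of ELISA-measured MCP1 against DMSO controls. Readings were taken 24 h after dosing human vascular endothelial cells co-cultured with peripheral blood mononuclear cells under superantigen stimulation.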

Measured: AC50

Sequence of Tumor necrosis factor (Homo sapiens) (P01375 whole entry, looked up): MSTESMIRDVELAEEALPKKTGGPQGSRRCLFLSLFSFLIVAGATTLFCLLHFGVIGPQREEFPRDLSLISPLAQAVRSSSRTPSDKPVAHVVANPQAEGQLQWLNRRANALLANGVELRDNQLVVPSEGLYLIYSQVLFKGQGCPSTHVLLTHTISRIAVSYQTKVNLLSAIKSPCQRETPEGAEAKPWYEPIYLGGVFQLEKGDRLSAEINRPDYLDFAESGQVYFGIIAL

COC(F)(C(F)F)C(F)(F)F (stereo not drawn)
inactive: all assays above

O=C=NCc1cccc(CN=C=O)c1
not listed: CD69, CD69 (gene 969)
inactive: all other assays above

Cc1ccc(S(=O)(=O)C(I)I)cc1
active: [1] 3.77 µM | [3] 2.3 µM | [4] 3.07 µM | [6] 3.03 µM | CD38, CD38 (gene 952) 2.99 µM | [7] 3.7 µM
inactive: [2] | [5]

CCN(CC)c1ccc(N=Nc2ccccc2)cc1
inactive: [2] | [4] | [5] | [6]
active: [1] 31.9 µM | [3] 20 µM | CD38, CD38 (gene 952) 27.5 µM | [7] 30.2 µM

C[C@]12CC[C@H]3C(=CCc4cc(O)ccc43)[C@@H]1CCC2=O
not listed: CD40, CD40 (gene 958)
inactive: all other assays above

CCN(CC)c1ccc(C=O)c(O)c1
not listed: CD40, CD40 (gene 958)
inactive: all other assays above

Nc1cc([N+](=O)[O-])cc(Cl)c1O
not listed: CD40, CD40 (gene 958) | CD69, CD69 (gene 969)
inactive: all other assays above

OCC(O)CC(F)(F)C(F)(F)C(F)(F)C(F)(F)F (stereo not drawn)
not listed: CD40, CD40 (gene 958)
inactive: all other assays above

NC(=O)C(F)(F)C(F)(F)C(F)(F)C(F)(F)C(F)(F)C(F)(F)C(F)(F)F
not listed: CD40, CD40 (gene 958) | CD69, CD69 (gene 969)
inactive: all other assays above

CCOC(C=C(C)CCC=C(C)C)OCC
inactive: [2] | [5] | CD38, CD38 (gene 952) | [7]
active: [1] 20 µM | [3] 33.1 µM | [4] 30.5 µM | [6] 31.7 µM

O=C1c2c(O)ccc(Nc3ccc(CCO)cc3)c2C(=O)c2c([N+](=O)[O-])ccc(O)c21
inactive: [5] | [7]
active: [1] 20 µM | [2] 29.4 µM | [3] 7.53 µM | [4] 3.97 µM | [6] 20 µM | CD38, CD38 (gene 952) 20 µM

O=S(=O)(O)CCC(F)(F)C(F)(F)C(F)(F)C(F)(F)F
not listed: CD40, CD40 (gene 958) | CD69, CD69 (gene 969)
inactive: all other assays above

NC(=O)C(F)(F)C(F)(F)C(F)(F)F
not listed: CD40, CD40 (gene 958)
inactive: all other assays above

FC(F)(F)C(F)(F)C(F)(F)CC1CO1 (stereo not drawn)
not listed: CD40, CD40 (gene 958) | CD69, CD69 (gene 969)
inactive: all other assays above

C=CC(=O)OCC(F)(F)C(F)(F)C(F)(F)COC(=O)C=C
active: [1] 18.8 µM and 16.1 µM | [2] 8.09 µM and 8.04 µM | [3] 14.9 µM and 8.27 µM | [4] 21.9 µM and 20.2 µM | [5] 14.9 µM and 15.7 µM | [6] 15.1 µM and 8.51 µM | CD38, CD38 (gene 952) 14.2 µM | CD69, CD69 (gene 969) 8.7 µM and 8.29 µM | [7] 22.5 µM and 14 µM

Cc1cc(C)c(O)c(C(C)(C)C)c1
active: [1] 36.7 µM | [3] 34.4 µM | [4] 30.8 µM | [6] 31.3 µM | CD38, CD38 (gene 952) 32.5 µM | CD69, CD69 (gene 969) 31.5 µM | [7] 30.8 µM
inactive: [2] | [5]

NC(=O)C(F)(F)C(F)(F)C(F)(F)C(F)F
not listed: CD40, CD40 (gene 958) | CD69, CD69 (gene 969)
inactive: all other assays above

CC(C)CCCC(C)CCO (stereo not drawn)
not listed: CD40, CD40 (gene 958) | CD69, CD69 (gene 969)
inactive: all other assays above
